Values without a mark were called inactive. Records with an inconclusive call do not appear. A call without a number means that no potency is given here. Active and inactive are the calls of the source. Unless noted, the call rests on the fitted dose curve; in most records, active means well fitted curve in the direction sought with a large enough effect in the repeat runs; inconclusive means weak or mixed curves; inactive means no such curve, though single readings can be large; an effect the other way counts as inactive or inconclusive.
Tests used:
[1] = qHTS assay to identify small molecule antagonists of the glucocorticoid receptor (GR) signaling pathway - cell viability counter screen (AID 720693); further: nearly all actives have a fitted effect of over 55% in size
[2] = qHTS assay for identifying genotoxic compounds that show differential cytotoxicity against isogenic chicken DT40 cell lines with known DNA damage response pathways - wild type cell line (AID 743012); further: nearly all actives have a fitted effect of over 60% in size; further: potency means the concentration at half of the fitted maximal effect
Procedure, shortened: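 Parental DNA repair-proficient DT40 cells, 300 per well, were pre-incubated ~0.5 h at 37 C/5% CO2, pin-dosed with compounds in DMSO, then incubated 40 h. Viability was read as CellTiter-Glo luminescence after 30 min at room temperature.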

[3] = qHTS assay for identifying genotoxic compounds that show differential cytotoxicity against isogenic chicken DT40 cell lines with known DNA damage response pathways - Rad54/Ku70 mutant cell line (AID 743015); further: nearly all actives have a fitted effect of over 60% in size; further: potency means the concentration at half of the fitted maximal effect
[4] = qHTS assay to identify small molecule antagonists of the androgen receptor (AR) signaling pathway using the MDA cell line - cell viability counter screen (AID 743041; further: nearly all actives have a fitted effect of over 45% in size)
Procedure, shortened: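 R1881-driven MDA-kb2 AR-luc cells, 3,000/well, were dosed with library compounds for 16 h; cell health came from CellTiter-Fluor fluorescence in the reporter wells.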

[5] = qHTS assay to identify small molecule antagonists of the androgen receptor (AR) signaling pathway - cell viability counter screen (AID 743033; further: nearly all actives have a fitted effect of over 45% in size)
[6] = qHTS assay for identifying genotoxic compounds that show differential cytotoxicity against isogenic chicken DT40 cell lines with known DNA damage response pathways - Rev3 mutant cell line (AID 743014); further: nearly all actives have a fitted effect of over 55% in size; further: potency means the concentration at half of the fitted maximal effect
[7] = biological target: Androgen receptor (Homo sapiens) (UniProt P10275); experiment: qHTS assay to identify small molecule agonists of the androgen receptor (AR) signaling pathway (AID 743036; active means well fitted activation curve with a large enough effect in the signal ratio in the repeat runs, with a control signal flat, not every such curve was filed as active; the % refers to the signal ratio; further: potency means the concentration at half of the fitted maximal effect)
Androgen receptor (Homo sapiens), sequence (P10275 whole entry, looked up): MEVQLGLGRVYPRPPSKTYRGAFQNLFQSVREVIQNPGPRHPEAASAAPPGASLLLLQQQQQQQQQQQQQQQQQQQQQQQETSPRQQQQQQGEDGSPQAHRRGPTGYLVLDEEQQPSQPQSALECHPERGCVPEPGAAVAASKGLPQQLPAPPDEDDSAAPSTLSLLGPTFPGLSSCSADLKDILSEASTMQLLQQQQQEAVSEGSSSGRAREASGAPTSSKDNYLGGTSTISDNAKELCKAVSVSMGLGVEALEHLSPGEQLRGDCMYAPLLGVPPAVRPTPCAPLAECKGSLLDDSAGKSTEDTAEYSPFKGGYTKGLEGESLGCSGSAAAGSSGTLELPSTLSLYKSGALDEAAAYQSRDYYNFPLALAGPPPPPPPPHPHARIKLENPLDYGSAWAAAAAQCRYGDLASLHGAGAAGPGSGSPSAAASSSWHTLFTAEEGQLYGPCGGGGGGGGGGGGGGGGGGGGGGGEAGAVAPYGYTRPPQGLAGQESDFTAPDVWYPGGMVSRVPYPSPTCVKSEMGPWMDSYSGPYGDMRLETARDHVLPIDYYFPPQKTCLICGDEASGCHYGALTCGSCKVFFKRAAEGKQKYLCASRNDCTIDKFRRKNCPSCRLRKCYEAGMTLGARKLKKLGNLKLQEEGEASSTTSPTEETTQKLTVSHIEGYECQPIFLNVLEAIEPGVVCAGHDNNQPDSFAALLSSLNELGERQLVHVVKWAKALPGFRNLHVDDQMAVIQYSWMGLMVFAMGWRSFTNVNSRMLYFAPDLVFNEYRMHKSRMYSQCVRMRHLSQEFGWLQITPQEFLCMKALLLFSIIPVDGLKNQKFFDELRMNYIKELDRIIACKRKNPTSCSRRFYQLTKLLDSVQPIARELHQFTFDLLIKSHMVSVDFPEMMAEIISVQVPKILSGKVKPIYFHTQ
Procedure, shortened: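 HEK293 cells stably carrying a UAS-driven beta-lactamase reporter (GeneBLAzer AR-UAS-bla-GripTite) were plated at 2,000 cells/well, rested 4 h at 37C, then exposed to compounds in DMSO for 16 h. LiveBLAzer B/G FRET substrate was added for 2 h at room temperature; fluorescence read.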

[8] = biological target: Androgen receptor (Homo sapiens) (UniProt P10275); experiment: qHTS assay to identify small molecule agonists of the androgen receptor (AR) signaling pathway using the MDA cell line (AID 743040; further: nearly all actives have a fitted effect of over 20% in size)
Procedure, shortened: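 After a 5 h incubation at 37C and 0% CO2, MDA-kb2 reporter cells were dosed with compounds in DMSO and kept 16 h under the same conditions. Luciferase activity was then read as luminescence with ONE-Glo.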

[9] = biological target: Androgen receptor (Homo sapiens) (UniProt P10275); experiment: qHTS assay to identify small molecule antagonists of the androgen receptor (AR) signaling pathway using the MDA cell line (AID 743042; further: nearly all actives have a fitted effect of over 55% in size)
Procedure, shortened: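 Antagonist mode: compounds plus R1881 agonist added to MDA-kb2 AR-luc cells, incubated 16 h at 37C. Luciferase reporter luminescence quantified, with multiplexed CellTiter-Fluor readout for cell viability.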

[10] = biological target: Androgen receptor (Homo sapiens) (UniProt P10275); experiment: qHTS assay to identify small molecule antagonists of the androgen receptor (AR) signaling pathway (AID 743035; active means well fitted inhibition curve with a large enough effect in the signal ratio in the repeat runs, not every such curve was filed as active; the % refers to the signal ratio)
Procedure, shortened: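 HEK293 cells stably carrying a UAS-driven beta-lactamase reporter (AR-UAS-bla GripTite) were plated for 4 h at 37C, then given compound and the agonist R1881 and incubated 16 h. Reporter activity was read by LiveBLAzer B/G FRET fluorescence after 2 h at room temperature.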

With `Cc1c(F)c(N2CCNC(C)C2)cc2c1c(=O)c(C(=O)O)cn2C1CC1` (centres undefined) the Potency [1] was “inactive”, the Potency [2] was “inactive” and the Potency [3] was “inactive”. The Potency [4] was “inactive”.

In the case of `Cc1c(C)c([N+](=O)[O-])c(C(C)(C)C)c([N+](=O)[O-])c1C`, the Potency [1] is reported as “inactive”, the Potency [2] is reported as “inactive” and the Potency [3] is reported as “inactive”. The Potency [5] was “inactive” and the Potency [4] was “inactive”.

For `Nc1ccc(NCCO)c([N+](=O)[O-])c1`, the Potency [1] was “inactive”, the Potency [2] was “inactive” and the Potency [3] was “inactive”. For the same compound, the Potency [5] was “inactive”.

For `C[C@H]1NCc2cc(-c3ccc4c(=O)c(C(=O)O)cn(C5CC5)c4c3OC(F)F)ccc21`, the Potency [1] was “inactive”, the Potency [6] was “inactive” and the Potency [5] was “inactive”. The Potency [4] was “inactive”.

With `CN1CCCCC1CCN1c2ccccc2Sc2ccc(S(C)=O)cc21` (centres undefined) the Potency [1] was “inactive”, the Potency [2] was 29.8 µM (active) and the Potency [6] was 29.8 µM (active). For the same compound, the Potency [5] was “inactive” and the Potency [4] was “inactive”.

In the case of `CCC(COC(=O)CCS)(COC(=O)CCS)COC(=O)CCS`, the Potency [1] is reported as “inactive”, the Potency [2] is reported as “inactive” and the Potency [5] is reported as “inactive”. The Potency [4] was “inactive”.

In the case of `Cc1nc2n(c(=O)c1CCN1CCC(c3noc4cc(F)ccc34)CC1)CCCC2`, the Potency [1] is reported as “inactive”, the Potency [2] is reported as 9.44 µM (active) and the Potency [3] is reported as “inactive”. For the same compound, the Potency [5] was “inactive” and the Potency [4] was “inactive”.

With `S=C([S-])NCCNC(=S)[S-].S=C([S-])NCCNC(=S)[S-].[Mn+2].[Zn+2]` the Potency [1] was “inactive”, the Potency [6] was 33.5 µM (active) and the Potency [3] was 29.8 µM (active). For the same compound, the Potency [5] was “inactive” and the Potency [4] was “inactive”.

With `CC(N=C(NC#N)Nc1ccncc1)C(C)(C)C` (centres undefined) the Potency [1] was “inactive”, the Potency [6] was “inactive” and the Potency [5] was “inactive”. The Potency [4] was “inactive”.

For `CCCCCCCCCCCC(=O)OCC(C)OC(=O)CCCCC(=O)O` (centres undefined), the Potency [1] was “inactive”, the Potency [6] was “inactive” and the Potency [5] was “inactive”.

For `CCC(=O)C(=O)CC`, the Potency [1] was “inactive”, the Potency [6] was 28.5 µM (active) and the Potency [5] was “inactive”. For the same compound, the Potency [4] was “inactive”.

With `CCC(C)(CCC(C)C)C(=O)[O][Sn]([CH3])([CH3])[O]C(=O)C(C)(CC)CCC(C)C` (centres undefined) the Potency [1] was “inactive”, the Potency [2] was 54.5 µM (active) and the Potency [3] was “inactive”. For the same compound, the Potency [5] was “inactive” and the Potency [4] was “inactive”.

For `CC(C)Cn1cnc2c(N)nc3ccccc3c21`, the Potency [1] was “inactive”, the Potency [2] was “inactive” and the Potency [5] was “inactive”. For the same compound, the Potency [7] was “inactive”, the outcome [8] was “inactive” and the Potency [9] was “inactive”.

In the case of `CC(C)CCCCCOC(=O)CCS`, the Potency [1] is reported as “inactive”, the Potency [2] is reported as “inactive” and the Potency [3] is reported as “inactive”. The Potency [5] was “inactive” and the Potency [4] was “inactive”.

In the case of `O=S(=O)(O)c1ccc(Nc2nc(Nc3ccc(/C=C/c4ccc(Nc5nc(Nc6ccc(S(=O)(=O)O)cc6)nc(N(CCO)CCO)n5)cc4S(=O)(=O)O)c(S(=O)(=O)O)c3)nc(N(CCO)CCO)n2)cc1`, the Potency [1] is reported as “inactive”, the Potency [6] is reported as “inactive” and the Potency [3] is reported as “inactive”. The Potency [5] was “inactive”, the Potency [7] was 33.1 µM (active) and the outcome [8] was “inactive”. For the same compound, the Potency [9] was “inactive”.

For `CC[C@H](C)COC(=O)/C=C/c1ccc(N=Cc2ccc(OC)cc2)cc1`, the Potency [1] was “inactive” and the Potency [6] was 61 µM (active).

With `C=CCCC(=O)/C=C/C1C(C)=CCCC1(C)C` (centres undefined) the Potency [1] was “inactive”, the Potency [2] was “inactive” and the Potency [5] was “inactive”. For the same compound, the Potency [4] was “inactive”.

In the case of `OC1CCCc2ccccc21` (centres undefined), the Potency [1] is reported as “inactive”, the Potency [2] is reported as “inactive” and the Potency [5] is reported as “inactive”. The Potency [4] was “inactive”.

In the case of `CC(C(=O)O)c1ccc2c(c1)[nH]c1ccc(Cl)cc12` (centres undefined), the Potency [1] is reported as “inactive”, the Potency [2] is reported as “inactive” and the Potency [6] is reported as “inactive”. The Potency [5] was “inactive” and the Potency [4] was “inactive”.

With `OCC(F)(F)F` the Potency [1] was “inactive”, the Potency [2] was “inactive” and the Potency [6] was “inactive”. The Potency [5] was “inactive” and the Potency [4] was “inactive”.

In the case of `CNc1ccc([N+](=O)[O-])cc1`, the Potency [1] is reported as “inactive”, the Potency [6] is reported as 68.7 µM (active) and the Potency [3] is reported as 68.7 µM (active). For the same compound, the Potency [5] was “inactive”, the Potency [10] was “inactive” and the Potency [9] was “inactive”.

For `CCCNCCC`, the Potency [1] was “inactive”, the Potency [6] was “inactive” and the Potency [3] was “inactive”. For the same compound, the Potency [5] was “inactive” and the Potency [4] was “inactive”.

In the case of `Nc1ccc(Oc2ccc(Cl)cc2)cc1`, the Potency [1] is reported as “inactive”, the Potency [2] is reported as “inactive” and the Potency [5] is reported as “inactive”. For the same compound, the Potency [4] was “inactive”.

For `CC(C)(C)CC(C)(C)c1ccc(Nc2ccc(C(C)(C)CC(C)(C)C)cc2)cc1`, the viability change, negative = cytotoxic [1] was -8.5% [at 7.04 µM], the activity, negative = cytotoxicity [6] was 3.12% [at 8.53 µM] and the activity change, negative = cytotoxicity [3] was 9.12% [at 8.55 µM]. For the same compound, the activity change, negative = cytotoxicity [5] was 1.05% [at 7.04 µM] and the viability change, negative = cytotoxic [4] was -4.37% [at 8.47 µM].

For `Nc1nc(-c2ccccc2)cs1`, the Potency [1] was “inactive”, the Potency [2] was “inactive” and the Potency [3] was “inactive”. For the same compound, the Potency [5] was “inactive” and the Potency [4] was “inactive”.

For `Cc1cc(C(C)(C)C)c(O)c(C)c1Cn1c(=O)n(Cc2c(C)cc(C(C)(C)C)c(O)c2C)c(=O)n(Cc2c(C)cc(C(C)(C)C)c(O)c2C)c1=O`, the Potency [1] was “inactive”, the Potency [6] was “inactive” and the Potency [3] was “inactive”. The Potency [5] was “inactive” and the Potency [4] was “inactive”.

In the case of `COC(=O)c1ccccc1OC`, the Potency [6] is reported as “inactive”, the Potency [3] is reported as “inactive” and the Potency [5] is reported as “inactive”. For the same compound, the Potency [4] was “inactive”.

In the case of `O=c1[nH]c(=O)n([C@H]2C[C@H](O)[C@@H](CO)O2)cc1F`, the Potency [2] is reported as 0.0053 µM (active), the Potency [6] is reported as 0.0038 µM (active) and the Potency [3] is reported as 0.0019 µM (active). For the same compound, the Potency [5] was “inactive” and the Potency [4] was “inactive”.

Reference: PubChem BioAssay (Tox21)
